As a reminder, the inhibition is the drop in the measured response relative to a control, in per cent.

Data on 96 molecules can be found in PubChem BioAssay AID951 (NMMLSC, 2007).

About 140 (0.074%) of roughly 190,000 compounds were called active. For the sample, actives were picked, then their nearest neighbours and some compounds at random. A number with no mark means an inactive call. No stated cut-off is given here; in the data, active means inhibition above about 40%.

For the test, the target named is Bcl-2-like protein 10 (Homo sapiens) (UniProt Q9HD36). The test is described as follows: Bcl-B and Bim peptide interaction disruptors – biochemical, multiplexed, human Bcl-2 family, primary screen (AID 951).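 Further: 0% = tracer peptide without compound and 100% = reference inhibitor peptide.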 Particulars: bead-based flow cytometry, Bim peptide-Bcl-B binding; at 10 µM; stronger effect = higher value. In general terms: In flow cytometry, cells or beads pass a laser one at a time.
Chain of Bcl-2-like protein 10 (Homo sapiens) (Q9HD36 whole entry, looked up): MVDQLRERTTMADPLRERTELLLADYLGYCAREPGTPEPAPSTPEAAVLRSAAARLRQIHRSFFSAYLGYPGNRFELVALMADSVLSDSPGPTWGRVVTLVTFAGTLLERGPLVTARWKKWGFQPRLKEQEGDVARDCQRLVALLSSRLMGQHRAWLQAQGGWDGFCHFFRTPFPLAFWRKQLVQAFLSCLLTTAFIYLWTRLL
`CN(C)N(C)C(=O)C(O)(c1ccccc1)c1ccccc1`: the inhibition was -2%.

In the case of `NC(=O)C[n+]1cccc(C(N)=O)c1`, the inhibition was -1%. The result for `COc1cc(NC(=O)c2ccc3c(c2)OCO3)ccc1NC(=O)c1cccs1` reads 2%; that for `CCSC1=NCCN1C(=O)c1ccc(S(=O)(=O)N(CC)CC)cc1`, -5%. As for `Cc1cccc(NC(=S)N(CCN(C)C)C(C)c2ccco2)c1` (stereo unspecified), the figure is 0%; as for `CN(Cc1ccccn1)Cc1nc(-c2ccc(Cl)cc2)no1`, -6%; as for `CCOC(=O)C(C)Oc1cccc2c(=O)n(CC(=O)NCCc3ccc(OC)c(OC)c3)ccc12` (stereo unspecified), -3%. For `Cc1ccc(C(=O)N/C(=C/c2cccnc2)C(=O)O)cc1`, the inhibition is -7%. Turning to `O=C(COC(=O)[C@H](Cc1ccccc1)NC(=O)c1cccs1)Nc1cc(F)ccc1F`, the inhibition was -14%.

On to `O=C(COc1ccccc1[N+](=O)[O-])NC1CC1`, for which the inhibition is -4%.

In the case of `CCOC(=O)c1c(-c2cccc(N)c2)cn2ccccc12`, the inhibition is 17%.

With `OC(COCc1ccco1)CN1CCN(c2ccccc2)CC1` (stereo unspecified), the inhibition was -4%. The result for `N=C1C(c2nc3ccccc3[nH]2)=C(O)CN1NC(=O)c1c[nH]c2ccccc12` reads -2%; that for `O=C(CC1SCCNC1=O)Nc1ccc(Cl)c(Cl)c1` (stereo unspecified), -1%; that for `O=C(COC(=O)CNC(=O)c1ccccc1F)NCC(F)(F)F`, -5%.

As for `C[C@@H]1CC[C@]2(O[C@@H](CCO)C[C@H](O)[C@H]2O)O1`, the inhibition was -5%. Regarding `C/C(=N/NC(=O)CSc1ccccn1)c1ccc([N+](=O)[O-])cc1`, the inhibition was -2%. The result for `COc1ccc(/C=C2\SC(=S)N(CC(=O)NNC(=O)c3ccncc3)C2=O)cc1` reads -1%. As for `CC(=O)NS(=O)(=O)c1ccc(NC(=S)NC(=O)C(C)(C)C)cc1`, the figure is -4%; as for `CCOC(=O)c1sc2nc(C)nc(Nc3ccc(OC)c(OC)c3)c2c1C`, 2%. As for `CC(O)C(NS(=O)(=O)c1ccc(Cl)cc1)C(=O)OCc1cc([N+](=O)[O-])cc2c1OCOC2` (stereo unspecified), the figure is 0%; as for `Cc1cc(Cl)c(S(=O)(=O)NCC2CCCO2)cc1OCC(N)=O` (stereo unspecified), 80% (active); as for `CN(C)C(=O)N1CCNCC1`, 0%. Take `CCOc1cc(N2CCOCC2)c(OCC)cc1NC(=O)c1cc(C)nc2ccccc12`: the inhibition was -6%. For the molecule `CCN(CC)P(=O)(Nc1ccc(SC(F)F)cc1)c1ccc(N(C)C)cc1NC(=O)c1ccco1` (stereo unspecified), the inhibition is 1%. As for `CC(NC(=O)c1cccc2ccccc12)c1ccc2c(c1)CCCC2` (stereo unspecified), the figure is 6%; as for `CCN(C(=O)CSc1nc2ccccc2n1CC)C1CCS(=O)(=O)C1` (stereo unspecified), -1%. As to `Cn1ncc2c(NNC(=O)Cc3cccc4ccccc34)ncnc21`, the inhibition is -3%. The result for `CC(C)C(=O)NCc1cc(-c2ccc(Cl)cc2)no1` reads 5%; that for `Cn1c(SCC(=O)NC2CCCCC2)nnc1-c1ccc(N)cc1`, -4%; that for `OCC1(Cc2ccccc2C(F)(F)F)CCN(Cc2cccc3cnccc23)CC1`, 0%. As for `C/C(=N\NC(=O)c1cccc(N2CCCC2=O)c1)c1ccc(N)cc1`, the figure is -7%. As for `CN1CCN(CCNC(=O)Nc2ccc([N+](=O)[O-])cc2)CC1`, the figure is -5%; as for `COc1cc(C(=O)N[C@@H](C)C(=O)NCc2ccco2)cc(OC)c1OC`, 1%. Take `O=C(CSc1nncn1-c1cccnc1)N1CCOCC1`: the inhibition was -6%. As for `O=C(CSC1CC(=O)N(CCc2ccccc2)C1=O)Nc1ccc(Cl)cc1` (stereo unspecified), the figure is -5%. As for `Cc1c(C(=O)NC(=S)NCc2cccnc2)oc2ccccc12`, the figure is -9%; as for `CSCCC(NC(=O)COc1ccccc1)C(=O)Nc1ccc(C)cc1` (stereo unspecified), -6%.

`COc1ccc(C(CC(=O)Nc2ccc(C)cc2)NC(=O)C(F)(F)F)cc1` (stereo unspecified): the inhibition was -9%. In the case of `CC(NC(=O)COC(=O)c1ccc2c(c1)OCO2)c1ccccc1` (stereo unspecified), the inhibition is 0%. The result for `CC(=O)NS(=O)(=O)c1ccc(NC(=O)C2C3C=CC(C3)C2C(=O)O)cc1` (stereo unspecified) reads -5%; that for `O=C(O)CC1S/C(=N\N=C/c2ccccc2O)N(c2ccc(O)cc2)C1=O` (stereo unspecified), -5%; that for `CCN(CC)CCNC(=O)c1ccc(NS(=O)(=O)c2ccc3c(c2)OCCO3)cc1`, 0%. In the case of `O=C(CCc1ccccc1)Nc1ccc(NC(=O)C2CCCCC2)nc1`, the inhibition was 0%.

Regarding `Cc1cc(C)n(CC(=O)Nc2ccc([N+](=O)[O-])cc2)n1`, the inhibition is 0%. As for `COc1ccc(N(C(=O)c2ccc(C)cc2)S(=O)(=O)c2cccs2)cc1`, the figure is -6%; as for `CCN(CCn1cccn1)Cc1cn[nH]c1-c1ccc(OC)cc1F`, -4%; as for `CCNC(=O)CC1C(=O)N(c2ccc(F)cc2)C(=O)N1Cc1cccs1` (stereo unspecified), -6%. The result for `CCC(C(=O)OCC(=O)Nc1c(Cl)cc(Cl)cc1Cl)c1ccccc1` (stereo unspecified) reads -7%; that for `Cc1ccc(C)c(NC(=O)CSc2nc3c(oc4ccccc43)c(=O)n2-c2ccccc2)c1`, -6%. As for `O=C(CP(=O)(c1ccccc1)c1ccccc1)N1CCOCC1`, the figure is -6%; as for `CCOC(=O)N/N=C/c1cccnc1`, -4%; as for `COC(=O)c1ccc(C(NC(=O)OCc2ccccc2)/C(C)=C/[C@@H](C)C(=O)NCc2ccc(OC)c(OC)c2)cc1` (stereo partly specified), -7%. On to `CCN(CC)S(=O)(=O)c1ccc(N2CCCC2)c(NS(=O)(=O)c2cccs2)c1`, for which the inhibition is -5%. As for `CSc1ccc(/C=N/N2CCN(Cc3ccccc3Cl)CC2)cc1`, the figure is -8%; as for `CCOc1ccc(NC(=O)CSc2nc3ccccc3c(=O)n2Cc2cccs2)cc1`, -7%; as for `C=CCNC(=O)c1ccccc1NC(=O)c1ccc(Cl)c(S(=O)(=O)Nc2cccc(C)c2C)c1`, -5%. The result for `COc1ccc(C(=O)NCC(=O)N/N=C/c2ccc([N+](=O)[O-])s2)cc1OC` reads -2%; that for `O=C(Nc1ccc(Br)cn1)c1ccc([N+](=O)[O-])cc1Cl`, -6%; that for `Cc1ccc(S(=O)(=O)NNC(=O)Nc2cccc3ccccc23)cc1`, 0%. For `Cc1cc(C)c2nc(-c3cccnc3)cc(C(=O)Nc3ccc(S(=O)(=O)Nc4onc(C)c4C)cc3)c2c1`, the inhibition was -1%.

For the molecule `CCOC(=O)c1oc2c(CN3CCN(CCO)CC3)c(O)c(CC)cc2c(=O)c1-c1nc2ccccc2s1`, the inhibition is 0%.

With `CC(C)(C)c1nnc(N/N=C/c2ccc(O)cc2)n(N)c1=O`, the inhibition is -7%. As for `O=C(CNC(c1ccccc1)c1ccccc1)Nc1ccc(F)cc1`, the figure is -8%; as for `O=C(O)c1ccc(NS(=O)(=O)c2ccc3c(c2)C(=O)c2cc(S(=O)(=O)Nc4ccc(C(=O)O)cc4)ccc2-3)cc1`, -6%.

For `O=C(NNC(=O)c1ccc(Cl)cc1Cl)c1cccs1`, the inhibition is -1%.

Take `Fc1ccccc1N=C1Nc2cccc3cccc1c23`: the inhibition is -4%. As for `CC(C)(C)C(=O)CSc1nc2ccccc2o1`, the figure is -4%; as for `COc1cccc(C2c3[nH]c4ccccc4c3CCN2Cc2cccc(C)n2)c1` (stereo unspecified), -3%.

As for `Cc1cc(Cl)c(S(=O)(=O)NCCC(=O)O)cc1OCC(N)=O`, the inhibition is -7%.

In the case of `CCc1nccn1S(=O)(=O)c1cccc([N+](=O)[O-])c1`, the inhibition is -2%.

On to `O=C1N(c2ccc(Cl)cc2)C(c2ccc(Cl)cc2)N2CCCN12` (stereo unspecified), for which the inhibition was -11%. The result for `CC(=O)c1ccccc1NC(=O)CC1(CC(=O)O)CCCCC1` reads -1%; that for `Cc1ccccc1-n1nc(SCC(=O)O)sc1=S`, 43% (active).

`Cc1ccc(COc2ccc(C(=O)NN)cc2)cc1`: the inhibition was -3%.

Turning to `CC(C)NC(=O)/C(C#N)=C\c1ccc(N(C)C)c(Br)c1`, the inhibition is -2%. For `CSCc1cc(N2CCOCC2)nc(SCc2ccc(Cl)cc2Cl)n1`, the inhibition is -11%. The result for `COc1cccc(-c2ccc(C#N)c(SCC(=O)NCCc3ccc(Cl)cc3)n2)c1` reads -12%.

Consider `Cc1nc2ccccc2n1CC(=O)N/N=C/c1cccs1`, for which the inhibition is -6%. Regarding `O=C(c1ccc(Cl)c([N+](=O)[O-])c1)N1CCN(c2ccccc2)CC1`, the inhibition is -4%. The result for `CS(=O)(=O)Nc1cccc(-c2cn3ccccc3n2)c1` reads -2%. As for `C=CCn1c(SCC(N)=O)nnc1-c1cc2c(s1)CCC(CC)C2` (stereo unspecified), the figure is -12%. The result for `O=C(O)/C=C/c1ccc(S(=O)(=O)N2CCCCCC2)cc1` reads 0%; that for `Cc1ccc2nc(Nc3ncc4c(n3)CC(C)(C)CC4=O)nc(C)c2c1`, -1%; that for `CCC(CC)C(=O)N1CCN(c2cccc(C)c2C)CC1`, 0%. `CCc1c(SCCC(=O)O)nc2ccccc2c1C`: the inhibition is -7%. The result for `Cc1ccc(CC2CC(=O)N(c3nc(C)cc(C)n3)C2=O)cc1` (stereo unspecified) reads -1%; that for `O=C(N/N=C/c1ccco1)c1ccc(NC(=O)C2CC2)cc1`, -4%. The result for `O=C(C(Cl)Cl)N1CCN(c2ccccn2)CC1` reads -1%; that for `Cc1ccc(S(=O)(=O)N2CCOCC2)cc1C(=O)OC1CCCCC1=O` (stereo unspecified), -7%.

`Cc1nc(CC(=O)NNS(=O)(=O)c2ccc(F)c(Cl)c2)cs1`: the inhibition is 1%. As for `O=C(NC1CCCCC1)C1CCCN(S(=O)(=O)c2ccc(Br)s2)C1` (stereo unspecified), the figure is -6%. For the molecule `NC(=O)Cn1nc([N+](=O)[O-])nc1Oc1ccc(Br)cc1`, the inhibition was -1%. The result for `Cc1ccc(/C=N/NC(=O)CNC(=O)COc2ccccc2)o1` reads -7%; that for `COc1ccc(C2OCC3(CO2)SC(=O)NC3=O)cc1OC` (stereo unspecified), -1%; that for `O=C(CC1NCCc2ccccc21)Nc1cccc(Cl)c1` (stereo unspecified), -1%.
